High-throughput results as filed in PubChem.
Sampled rows, rich in hits. Any-hit rate of the full collection: about 2.7%.
MITF act: MITF TRPM1 promoter activation in melanoma cells; SK-MEL-5 TRPM1-promoter luciferase, 24 h; % of positive control, neutral wells = 0; activation, % at 12.5 µM; hit rate 0.75% among 300,000;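 active = mean activation of at least 80% with every replicate also reaching 80%; inconclusive = mean reaches 80% but some replicate falls short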;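 also: 0% = neutral control wells and 100% = parthenolide positive control wells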
Env fusion inh: HIV envelope-mediated fusion inhibition; HeLa-JRFL Env/CEM21 cell fusion, luciferase; inhibition, % at 12.3 µM; hit rate 1.1% among 360,000; AID 651610;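 active = mean replicate inhibition score of at least 50 and every replicate individually at or above 50; inconclusive = only one of the two criteria met; inactive = mean below 50 and not all replicates reaching 50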;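 also: 0% = plate neutral controls and 100% = maraviroc near 300 nM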
GSIS activator: GLuc luminescence reporter in INS-1E cells, primary screen for activators of glucose-dependent secretion of insulin. INS-1E GLuc reporter insulin secretion, 2-3 h. activation, % at 16.6 µM. hit rate 0.61% among 370,000. AID 743287;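 active = lowest replicate activation of at least 40%, so every replicate reaches that level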;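 also: 0% = median of neutral control wells and 100% = median of IBMX positive control wells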
Wnt bcat act: activators of Wnt/beta-catenin signaling | Wnt/beta-catenin reporter cell assay, activator, plate reader | activation, % at 9.35 µM | hit rate 1.2% among 300,000; in the data active = activation above about 30%, passing the limit was not always enough; inconclusive = no clear call, values can overlap the other calls;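 also: 0% = neutral control wells and 100% = positive control wells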
CFTR F508del cor: correctors of CFTR F508del function in bronchial epithelial cells; CFBE cells, YFP halide quenching; stimulated with forskolin plus potentiator P3; % fluorescence drop versus neutral controls; activity (quench increase), % at 7.58 µM; hit rate 0.36% among 350,000; AID 720511;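 active = mean added fluorescence quench of at least 8% versus neutral control, with both replicates also reaching 8%; inconclusive = only one of the mean or replicate conditions met; inactive = mean below 8% and not both replicates reaching 8%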;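 also: cells transiently co-express mutant CFTR-F508del with the halide-sensitive YFP; corrector assay measuring rescue of mutant channel to the surface after 24 h compound exposure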
* marks the source's active call; other numbers are inactive results; ? = inconclusive; nt = no result shown; [ ] = dose if it differs, or a comment.

SMILES	MITF act	Env fusion inh	GSIS activator	Wnt bcat act	CFTR F508del cor
C=CCOC(=O)[C@H]1[C@@H]2C(=O)O[C@@H](c3ccccc3)[C@@H](c3ccccc3)N2[C@@H](c2ccc(OCCOC(=O)[C@H]3C[C@H]4C(=O)N[C@@H](CC(C)C)C(=O)N4[C@H]3c3ccc(O)cc3)cc2)[C@]12C(=O)Nc1ccccc12	nt	-11[16.7 µM]	nt	nt	1
CC(/C=C/c1ccco1)=N/NC(=O)OC(C)(C)C	33	-5	26	57*	nt
CCCCCCCC/C=C\CCCCCCCC(=O)O	2	-7	nt	-3	-5
O=C(CN1C(=O)CCC1=O)Nc1nc(-c2ccc3ccccc3c2)cs1	67	-10	-6	44*	3
CC(=O)Nc1nc(-c2ccc3ccccc3c2)cs1	94*	-149	8	48*	-2
C[C@H]1[C@@H](c2ccccc2)Oc2c(Cl)cccc2S(=O)(=O)N1C	nt	36	122*	1	1
C[C@@H]1CN([C@@H](C)CO)C(=O)c2cc(-c3ccccc3)cnc2O[C@H]1CN(C)C(=O)C1CCCCC1	nt	-6[16.7 µM]	-26	nt	-1
CCCCN1C(=O)/C(=C/C=C2\Oc3ccccc3N2CC)SC1=S	13	0	-16	-2	17*
C[C@@H]1CCCCO[C@H](CN(C)Cc2ccc3c(c2)OCO3)[C@@H](C)CN([C@H](C)CO)C(=O)c2cc(NS(=O)(=O)c3ccccc3)ccc2O1	nt	-35[16.7 µM]	4	nt	-1
CC(C)NC(=O)N(C)C[C@@H]1Oc2ccc(N)cc2CC(=O)N(C)C[C@@H]1C	nt	nt	3	nt	nt
COc1ccc2c3c([nH]c2c1)[C@H](CO)N(C(=O)CN1CCOCC1)CC31CCN(CC2CCCC2)CC1	nt	nt	3	nt	0
Cc1cc(/C=N/Nc2ncnc(N)c2[N+](=O)[O-])c(C)n1-c1ccccc1	-80	55*	-7	-15	2
CN1CCN(C(=O)C[C@H]2C[C@@H]3c4cc(NC(=O)c5ccc6c(c5)OCO6)ccc4O[C@@H]3[C@H](CO)O2)CC1	nt	16[16.7 µM]	4	nt	0
O=C(N[C@@H]1CC[C@@H](CCNC(=O)C2CC2)O[C@@H]1CO)c1ccncc1	nt	1[16.7 µM]	-5	nt	1
CCN(CC)S(=O)(=O)c1cc([N+](=O)[O-])ccc1NNC(=O)Nc1ccc(F)cc1	nt	57*	nt	nt	nt
COc1ccc(-c2cnc3c(c2)C(=O)N([C@H](C)CO)C[C@H](C)[C@H](CN(C)C(=O)Nc2cccc4ccccc24)O3)cc1	nt	3[16.7 µM]	-42	nt	-2
C[C@@H]1CN([C@@H](C)CO)C(=O)c2cc(NC(=O)C3CC3)ccc2O[C@H]1CN(C)Cc1ccncc1	nt	-6[16.7 µM]	8	nt	3
COc1ccc(-c2ccc3c(c2)C2CC3CCN2S(=O)(=O)c2ccccc2C)cc1 (stereo not given)	-15	57*	nt	-3	-2
O=C1C=CC(=O)c2c(O)c(N3CCN(CCOCCO)CC3)c(Br)c(O)c21	-95	61*	nt	-1	-4
O=C(c1cc(-c2ccccc2O)on1)N1CCOCC1	96*	-13	-2	35*	2
COc1ccc(NC(=O)NC(=O)c2ccccc2)cc1	nt	-19	9	52*	-2
O=C(Nc1cc(Cl)ccc1N1CCOCC1)c1ccco1	2	6	35	-3	-3
CCOCCCNCC(=O)NC1(C)C2CCC(C2)C1(C)C (stereo not given)	5	3	nt	-4	nt
O=C(Nc1ccc(-c2nc3ccccc3o2)cc1)C1CCCO1 (stereo not given)	36	-156	nt	nt	nt
Cc1noc(C)c1S(=O)(=O)N(C)C[C@H]1Oc2ccc(NC(=O)Nc3ccc(C(F)(F)F)cc3)cc2CC(=O)N([C@H](C)CO)C[C@@H]1C	nt	1[16.7 µM]	3	nt	1
SMILES	MITF act	Env fusion inh	GSIS activator	Wnt bcat act	CFTR F508del cor
Cc1ccc(S(=O)(=O)N[C@@H]2C=C[C@@H](CC(=O)NC3CCCCC3)O[C@@H]2CO)cc1	nt	14[16.7 µM]	-7	nt	-2
COc1cccc(NC(=O)N[C@@H]2CC[C@@H](CC(=O)NCc3ccncn3)O[C@H]2CO)c1	nt	0[16.7 µM]	13	nt	-1
COc1ccc(N/C=C/C(=O)c2ccc(Cl)cc2)cc1	106*	-131	112*	nt	nt
Cc1ccc(S(=O)(=O)N2CCN(C(=O)CNC(=O)c3ccc(Br)o3)CC2)cc1	3	64*	-2	-4	-1
S=C1NC(c2ccccc2)=NCN1c1ccccc1	nt	-65	nt	42*	nt
C[C@@H]1CCCCO[C@H](CN(C)Cc2ccncc2)[C@@H](C)CN([C@@H](C)CO)C(=O)c2cc(NC(=O)CCCN(C)C)ccc2O1	nt	2[16.7 µM]	22	nt	0
CN1CCSc2ccc(C(=O)NCc3cccc(F)c3)cc21	nt	-18	-7	11	3
O=[N+]([O-])c1ccc(N/N=C/c2sc(N3CCOCC3)nc2-c2ccccc2)c(S(=O)(=O)Nc2ccccc2Cl)c1	-62	95*	-43	-6	nt
COc1cc2c(oc(=O)c3cc(C)cc(OC)c32)c2c(C3OC(C)C(O)C(C)(O)C3O)ccc(O)c12 (stereo not given)	nt	56*	nt	-2	3
O=c1cc(O)c2sc(Nc3ccc(Cl)c(F)c3)nc2[nH]1	-1	31	-14	3	0
CCCCn1c(=O)[nH]c(=O)c2c1nc(-c1ccc([N+](=O)[O-])cc1)n2CC	-1	-12	191*	1	1
CC(C)(C)c1nnc(NC(=O)COc2ccc3c(c2)OCO3)s1	85*	-42	-4	-2	0
Cn1c(SCc2ccc(F)cc2)nnc1-c1cccs1	86*	nt	9	22	3
CN1c2ccc(-c3ccc(F)cc3)cc2[C@H]2[C@H](CCN2S(=O)(=O)c2cccc(F)c2)[C@H]1CO	nt	nt	-5	nt	16*
CCC(=O)N1C[C@@H](C)[C@H](OC)CN(C)C(=O)c2cc(NC(=O)C3CCOCC3)ccc2OC[C@@H]1C	nt	nt	3	nt	-2
CCC(C)(C)NC(=O)C(NS(=O)(=O)c1cccs1)c1ccccc1 (stereo not given)	10	71*	3	2	nt
Nc1nc2ccccc2n1/N=C/c1ccc(-c2ccccc2)o1	nt	-96	nt	53*	nt
Cn1c(SCc2nc3ccccc3s2)nnc1-c1cccs1	21	nt	nt	nt	nt
CSCCC(c1nc2ccccc2[nH]1)n1c(-c2ccc(C)cc2)nc2ccccc21 (stereo not given)	nt	-12	nt	18	-4
Cn1c(SCC(=O)NC2CCCc3ccccc32)nnc1C1CC1 (stereo not given)	3	12	82*	1	0
CC1CCCN(S(=O)(=O)c2ccc3[nH]c(=O)cc(C(=O)NCCCN4CCCCCC4)c3c2)C1 (stereo not given)	nt	-4	nt	-1	-3
COc1ccc2c(C)cc(=O)oc2c1	7	-68	nt	1	1
CCOC(=O)CC(=O)CSc1ccc2nnc(-c3cccc(F)c3)n2n1	1	18	13	nt	nt
CCCCCC/C(C=O)=C\c1ccccc1	13	nt	5	-1	0
